In ChEMBL document CHEMBL1961873, “Compounds: GSK PKIS; Assays: Nanosyn kinase panel” (2012) one finds inhibition data, which are given here for 17 molecules.

One may read the inhibition as the change of the read-out against control, counted positive when it falls.

Assay [1] has as its target Serine/threonine-protein kinase 26 (Homo sapiens) (UniProt Q9P289). As to conditions: at 1 µM.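 Also: mean inhibition of MST4 kinase activity, reported from the GSK PKIS inhibitor-set screening panel.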
In assay [2] the target is Serine/threonine-protein kinase PAK 1 (Homo sapiens) (UniProt Q13153). Conditions: at 0.1 µM.
Chain of Serine/threonine-protein kinase PAK 1 (Homo sapiens) (Q13153 whole entry): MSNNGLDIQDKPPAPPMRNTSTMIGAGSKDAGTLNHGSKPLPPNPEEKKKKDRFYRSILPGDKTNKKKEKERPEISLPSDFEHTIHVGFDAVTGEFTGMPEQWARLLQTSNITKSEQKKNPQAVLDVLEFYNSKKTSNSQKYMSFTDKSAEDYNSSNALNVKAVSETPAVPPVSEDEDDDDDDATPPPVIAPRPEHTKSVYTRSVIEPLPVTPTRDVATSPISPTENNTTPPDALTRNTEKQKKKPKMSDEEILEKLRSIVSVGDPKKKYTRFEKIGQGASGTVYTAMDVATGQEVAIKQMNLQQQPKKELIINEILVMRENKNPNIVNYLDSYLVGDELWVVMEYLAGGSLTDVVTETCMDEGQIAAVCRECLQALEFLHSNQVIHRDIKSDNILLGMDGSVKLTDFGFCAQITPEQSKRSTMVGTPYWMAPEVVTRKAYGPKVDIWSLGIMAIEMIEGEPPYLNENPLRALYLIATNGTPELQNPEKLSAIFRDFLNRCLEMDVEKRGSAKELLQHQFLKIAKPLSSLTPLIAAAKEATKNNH
Assay [3] has the same target. As to conditions: at 1 µM.
In assay [4] the target is Serine/threonine-protein kinase PAK 2 (Homo sapiens) (UniProt Q13177). Conditions: at 0.1 µM.
Chain of Serine/threonine-protein kinase PAK 2 (Homo sapiens) (Q13177 whole entry): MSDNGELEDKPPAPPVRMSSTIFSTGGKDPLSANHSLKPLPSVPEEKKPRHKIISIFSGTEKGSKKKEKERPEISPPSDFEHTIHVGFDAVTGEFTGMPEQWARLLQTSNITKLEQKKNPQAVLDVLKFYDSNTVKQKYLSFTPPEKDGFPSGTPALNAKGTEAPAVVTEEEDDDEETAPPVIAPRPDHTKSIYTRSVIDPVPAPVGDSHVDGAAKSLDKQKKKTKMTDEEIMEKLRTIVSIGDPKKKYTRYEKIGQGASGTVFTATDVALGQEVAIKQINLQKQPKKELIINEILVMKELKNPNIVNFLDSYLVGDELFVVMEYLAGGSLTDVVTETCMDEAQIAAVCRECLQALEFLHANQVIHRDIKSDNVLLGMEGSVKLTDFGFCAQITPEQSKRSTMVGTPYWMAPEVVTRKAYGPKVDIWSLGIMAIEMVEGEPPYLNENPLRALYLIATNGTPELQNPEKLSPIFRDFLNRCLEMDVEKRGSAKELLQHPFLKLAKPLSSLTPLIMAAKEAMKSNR
For assay [5] the target is unchanged. As to conditions: at 1 µM.
Assay [6] concerns the target Serine/threonine-protein kinase PAK 3 (Homo sapiens) (UniProt O75914). As to conditions: at 0.1 µM.
The target is the same in assay [7]. As to conditions: at 1 µM.
The target of assay [8] is Serine/threonine-protein kinase PAK 5 (Homo sapiens) (UniProt Q9P286). Conditions: at 0.1 µM.
Chain of Serine/threonine-protein kinase PAK 5 (Homo sapiens) (Q9P286 whole entry, looked up): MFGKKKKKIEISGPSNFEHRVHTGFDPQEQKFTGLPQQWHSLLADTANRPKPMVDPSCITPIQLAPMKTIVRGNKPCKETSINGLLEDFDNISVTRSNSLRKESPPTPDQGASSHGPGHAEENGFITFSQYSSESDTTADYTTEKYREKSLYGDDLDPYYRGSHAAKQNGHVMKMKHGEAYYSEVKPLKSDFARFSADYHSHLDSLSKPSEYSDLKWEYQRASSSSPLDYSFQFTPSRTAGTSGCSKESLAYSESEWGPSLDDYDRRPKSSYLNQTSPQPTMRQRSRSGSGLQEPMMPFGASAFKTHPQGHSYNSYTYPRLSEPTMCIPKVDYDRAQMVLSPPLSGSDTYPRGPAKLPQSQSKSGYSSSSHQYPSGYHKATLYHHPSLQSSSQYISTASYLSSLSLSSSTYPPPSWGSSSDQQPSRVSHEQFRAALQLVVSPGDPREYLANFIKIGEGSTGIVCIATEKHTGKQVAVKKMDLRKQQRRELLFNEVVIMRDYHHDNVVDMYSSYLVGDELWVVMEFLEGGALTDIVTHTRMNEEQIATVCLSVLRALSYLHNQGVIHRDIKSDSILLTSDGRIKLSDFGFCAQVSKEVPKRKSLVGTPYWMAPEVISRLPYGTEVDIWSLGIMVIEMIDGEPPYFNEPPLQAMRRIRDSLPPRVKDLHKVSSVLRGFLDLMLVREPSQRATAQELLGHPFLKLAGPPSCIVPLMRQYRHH
For assay [9] the target is unchanged. As to conditions: at 1 µM.
For assay [10], the target named is Serine/threonine-protein kinase PAK 6 (Homo sapiens) (UniProt Q9NQU5). As to conditions: at 0.1 µM.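 Also: mean PAK6 inhibition reported from the GSK PKIS screen.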
Chain of Serine/threonine-protein kinase PAK 6 (Homo sapiens) (Q9NQU5 whole entry, looked up): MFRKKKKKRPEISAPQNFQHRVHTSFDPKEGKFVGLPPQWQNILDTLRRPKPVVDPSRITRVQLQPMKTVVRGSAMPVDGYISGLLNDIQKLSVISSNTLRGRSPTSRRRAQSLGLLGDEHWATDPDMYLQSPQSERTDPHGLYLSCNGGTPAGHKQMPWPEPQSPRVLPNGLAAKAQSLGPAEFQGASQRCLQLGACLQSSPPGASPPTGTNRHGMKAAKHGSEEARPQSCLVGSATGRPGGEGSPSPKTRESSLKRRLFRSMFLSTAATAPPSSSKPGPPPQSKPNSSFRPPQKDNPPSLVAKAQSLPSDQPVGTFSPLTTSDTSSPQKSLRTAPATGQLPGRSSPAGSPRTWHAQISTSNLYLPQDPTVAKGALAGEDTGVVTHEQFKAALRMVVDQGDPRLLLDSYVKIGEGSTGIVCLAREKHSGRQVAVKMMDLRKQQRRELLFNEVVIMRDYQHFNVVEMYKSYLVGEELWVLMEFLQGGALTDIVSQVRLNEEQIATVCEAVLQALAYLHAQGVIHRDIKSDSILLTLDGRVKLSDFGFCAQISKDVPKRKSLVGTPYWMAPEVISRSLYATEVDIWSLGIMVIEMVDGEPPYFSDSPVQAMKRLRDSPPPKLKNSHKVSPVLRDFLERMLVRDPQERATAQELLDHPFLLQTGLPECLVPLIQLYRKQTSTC

Chain of Serine/threonine-protein kinase PAK 3 (Homo sapiens) (O75914 whole entry, looked up): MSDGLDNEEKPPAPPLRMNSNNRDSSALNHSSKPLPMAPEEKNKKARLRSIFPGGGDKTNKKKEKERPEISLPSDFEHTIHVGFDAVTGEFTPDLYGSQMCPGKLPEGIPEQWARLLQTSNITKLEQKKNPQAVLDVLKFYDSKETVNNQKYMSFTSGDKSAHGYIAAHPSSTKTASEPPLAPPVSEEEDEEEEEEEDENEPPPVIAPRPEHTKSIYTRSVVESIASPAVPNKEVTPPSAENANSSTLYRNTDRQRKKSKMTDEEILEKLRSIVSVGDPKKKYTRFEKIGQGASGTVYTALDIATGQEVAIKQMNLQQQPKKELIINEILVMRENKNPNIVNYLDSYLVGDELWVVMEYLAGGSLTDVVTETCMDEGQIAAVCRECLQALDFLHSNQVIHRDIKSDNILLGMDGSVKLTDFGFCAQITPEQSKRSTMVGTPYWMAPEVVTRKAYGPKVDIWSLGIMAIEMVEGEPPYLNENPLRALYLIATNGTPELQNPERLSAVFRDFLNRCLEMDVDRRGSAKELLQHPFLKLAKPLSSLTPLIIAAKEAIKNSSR
Chain of Serine/threonine-protein kinase 26 (Homo sapiens) (Q9P289 2-416 limits assumed): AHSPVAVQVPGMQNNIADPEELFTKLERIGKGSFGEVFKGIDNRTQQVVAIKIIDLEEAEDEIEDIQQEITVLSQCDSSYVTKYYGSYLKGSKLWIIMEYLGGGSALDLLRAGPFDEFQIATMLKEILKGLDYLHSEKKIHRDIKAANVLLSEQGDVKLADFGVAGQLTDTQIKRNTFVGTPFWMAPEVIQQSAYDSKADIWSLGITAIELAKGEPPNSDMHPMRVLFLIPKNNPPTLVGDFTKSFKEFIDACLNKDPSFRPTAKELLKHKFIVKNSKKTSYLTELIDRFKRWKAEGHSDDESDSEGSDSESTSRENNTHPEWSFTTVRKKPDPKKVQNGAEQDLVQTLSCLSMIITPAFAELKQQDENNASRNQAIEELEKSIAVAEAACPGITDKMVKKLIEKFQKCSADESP

Consider `C#Cc1cccc(Nc2ncnc3ccc(OCCCCNCCS(C)(=O)=O)cc23)c1`, for which the inhibition was -0.45% in assay [1]; 9.27% in assay [2]; 7.48% in [3]; 2.71% in assay [4]; 1.48% in assay [5]; 4.58% in assay [6]. The inhibition is 5.67% in [7], 2.62% in assay [8], 4.31% in assay [9] and -6.04% in assay [10].

Take `NC(=O)c1cc(-c2ccc(F)cc2)cc(-c2ccncc2)c1N`: the inhibition in assay [1] is -1.28%; in [2] it was 5.31%; in [3], 6.13%; in [4], 0.6%; in assay [5], 1.36%; in assay [6], 4.12%. The inhibition is 4.25% in assay [7], -1.26% in assay [8], 1.21% in assay [9] and -6.76% in assay [10].

For `Cc1nnc(-c2ccc(C)c(-c3ccc(C(=O)NCc4ccc(Cl)cc4)cc3)c2)o1`, the inhibition in assay [1] turned out to be 0.59%; in [2], 7.92%; in [3], 6.11%; in assay [4], 1.55%; in assay [5], 1.24%; in assay [6] it was 4.16%. Further, the inhibition was 4.01% in [7], -2.54% in assay [9] and -4.24% in assay [10].

For `NC(=O)c1ccc(Oc2nccc(-c3c(-c4ccc(F)cc4)ncn3C3CCNCC3)n2)cc1`, the inhibition is 2.28% in assay [1]; 10% in [2]; 11% in [3]; 2.27% in assay [4]; 2.2% in [5]; 6.67% in assay [6]. Further, the inhibition in [7] is 9.21%; in assay [8] it was 4.23%; in assay [9], 0.82%; in [10], -4.02%.

Turning to `CN(C)c1ccc2c(c1)/C(=C/Nc1ccc(S(N)(=O)=O)cc1)C(=O)N2`, the inhibition in [1] is 20.2%; in assay [2] it was 4.25%; in assay [3] it was 2.53%; in assay [4], -0.61%; in assay [5], 0.6%; in [6], 1.32%. The inhibition in assay [7] was 2.05%; in assay [8] it was -3.51%; in assay [9] it was -4.48%; in assay [10], 11.8%.

For `CCS(=O)(=O)c1ccc(OC)c(Nc2ncc(-c3cccc(-c4ccccc4F)c3)o2)c1`, the inhibition is -0.27% in assay [1]; -2.19% in assay [2]; -0.96% in [3]; -1% in [4]; -0.6% in [5]; -0.65% in assay [6]. Also, the inhibition in assay [7] is -0.27%; in assay [8], 6.6%; in assay [9], 2.9%; in assay [10] it was 12.3%.

As to `COc1cc(C)c(N(C)C(=O)CN(C)C)cc1Nc1nc(Nc2cccc(F)c2C(N)=O)c2cc[nH]c2n1`, the inhibition in assay [1] was -1.63%; in assay [2], 1.45%; in assay [3], 0.54%; in assay [4], 1.63%; in assay [5], 0.77%; in assay [6], 1.47%. For the same molecule, the inhibition in assay [7] is 2.79%; in assay [8], 1.86%; in assay [9] it was 1.84%; in [10], -1.02%.

As to `FC(F)(F)c1cccc(Nc2nccc(-c3cnn4nc(-c5ccccc5)ccc34)n2)c1`, the inhibition in assay [1] was -3.24%; in [2] it was 6.28%; in [3], 3.48%; in assay [4], 0.33%; in assay [5], 0.77%; in assay [6], 2.74%. Further, the inhibition was 2.27% in [7], -0.43% in assay [8], -0.64% in assay [9] and -2.37% in assay [10].

With `COc1cc2ncn(-c3cc(OCCc4ccccc4)c(C(N)=O)s3)c2cc1OC`, the inhibition was -2.27% in [1]; -1.36% in assay [2]; 5.32% in assay [3]; 0.32% in assay [4]; -0.01% in assay [5]; 2.35% in assay [6]. Moreover, the inhibition in assay [7] is 2.82%; in [8], -3.93%; in assay [9] it was -5.75%; in assay [10] it was 1.18%.

Take `NC(=O)Cc1ccccc1Oc1nccc(-c2c(-c3ccc(F)cc3)ncn2C2CCNCC2)n1`: the inhibition in assay [1] is -1.77%; in assay [2], 4.71%; in assay [3], 7.55%; in assay [4] it was 1.39%; in assay [5] it was 1.36%; in assay [6], 0.09%. In addition, the inhibition in assay [7] is 3.36%; in assay [8] it was -1.8%; in assay [9], -2.81%; in assay [10], 1.97%.

On to `O=C(Nc1n[nH]c2nc(-c3ccc(O)cc3)c(Br)cc12)C1CC1`, for which the inhibition worked out at 35% in assay [1]; 7.71% in [2]; 8.21% in [3]; 2.36% in assay [4]; 3.87% in assay [5]; 6.07% in assay [7]. Also, the inhibition is 1.12% in assay [8], 8.52% in assay [9] and -0.4% in assay [10].

Take `NC(=O)c1cc(-c2ccncc2)cc(-c2ccccc2)c1N`: the inhibition in assay [1] is -1.56%; in [2], 7.55%; in assay [3] it was 6.44%; in [4], 2.07%; in [5], 2.41%; in [6], 7.15%. Moreover, the inhibition in assay [7] is 6.71%; in [8], 1.02%; in assay [9] it was 2.18%; in [10], -0.84%.

On to `N#Cc1ccc(Oc2nccc(-c3c(-c4ccc(F)cc4)ncn3C3CCNCC3)n2)cc1`, for which the inhibition in assay [1] was -2.91%; in assay [2] it was 7.47%; in assay [3] it was 7.87%; in [4], 1.65%; in assay [5], 2.68%; in assay [6] it was 4.55%. The inhibition in assay [7] was 4.04%; in [8] it was 2.41%; in [9], 0.4%; in assay [10], -4.78%.

As for `NCc1ccc(-n2c(-c3nonc3N)nc3cnccc32)cc1`, the inhibition was -0.73% in assay [1]; 12% in [2]; 11.4% in assay [3]; 3.24% in assay [4]; 4.52% in assay [5]; 5.94% in [6]. The inhibition in [7] was 6.83%; in assay [9], -2.63%; in assay [10] it was -1.38%.

As for `COc1ccc(-c2ccc3c(NC(=O)C4CC4)n[nH]c3n2)cc1`, the inhibition in assay [1] was 1.05%; in [2] it was 2.82%; in [3], 2.7%; in [4], -1.11%; in assay [5], -0.84%; in [6], 3.36%. In addition, the inhibition is 3.17% in [7], -5.83% in assay [8], -4.91% in assay [9] and 2.86% in assay [10].

As to `C[C@@H](Oc1cc(-n2cnc3ccc(OCC4CCN(C)CC4)cc32)sc1C(N)=O)c1ccccc1Cl`, the inhibition is 9.41% in [2]; 11.3% in assay [3]; 3.01% in [4]; 3.81% in assay [5]; 6.02% in assay [6]; 6.85% in assay [7]. Further, the inhibition in [8] came to 5.72%; in assay [9] it was 7.38%.

On to `COc1cc(Nc2ncc3c(C)nc(-c4cccc(C(F)(F)F)c4)n3n2)cc(OC)c1OC`, for which the inhibition in assay [1] was found to be 5.84%; in assay [2], 6.01%; in assay [3] it was 8.56%; in assay [4], 1.46%; in [5], 2.81%; in assay [6], 3.31%. Moreover, the inhibition in assay [7] is 7.5%; in assay [8], 5.75%; in assay [9], 15.9%; in [10], -0.28%.
